Screening results: PubChem, several laboratories
This is a sample that favours compounds with a hit; in the whole collection about 3.8% have one here.
PfHsp90 yeast 2: growth inhibition of PfHsp90-expressing yeast, primary screen, antimalarial PfHsp90 inhibitor project, S. cerevisiae, BacTiter-Glo luminescence, single point, set 2 | inhibition, % at 9.4 µM | actives 0.32% (n = 310,000) | BacTiter-Glo ATP, 48 h; yeast lacking PDR1 and PDR3 efflux regulators;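 active = every replicate shows inhibition above about 80%, whatever the replicate mean, limit read from the data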
Beta2AR agonist: beta2AR agonists driving receptor internalization, primary screen, cell-based, FAP fluorogen, flow cytometry. response, % (test concentration not listed). Beta-2 adrenergic receptor (Homo sapiens), P07550. Am2.2-beta2AR cells. AID 504454, 2011. actives 0.43% (n = 340,000);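 active = response above a set limit, near 3 SD of response in nonfluorescent compounds, cut at about 42% in these data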
Target sequence (P07550 whole entry, looked up): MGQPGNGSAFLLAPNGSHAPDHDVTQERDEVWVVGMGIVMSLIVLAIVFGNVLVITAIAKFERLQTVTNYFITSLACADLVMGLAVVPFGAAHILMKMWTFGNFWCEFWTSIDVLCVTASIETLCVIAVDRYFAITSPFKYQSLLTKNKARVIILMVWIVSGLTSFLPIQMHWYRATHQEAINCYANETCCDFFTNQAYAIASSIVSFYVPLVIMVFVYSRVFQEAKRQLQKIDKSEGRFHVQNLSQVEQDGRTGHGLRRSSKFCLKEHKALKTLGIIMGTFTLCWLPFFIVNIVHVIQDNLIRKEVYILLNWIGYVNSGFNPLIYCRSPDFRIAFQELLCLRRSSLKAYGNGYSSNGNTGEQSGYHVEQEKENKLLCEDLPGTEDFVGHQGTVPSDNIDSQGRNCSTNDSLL
TIM10 inh: growth inhibitors of isogenic TIM10 control yeast, primary screen, counter-screen for tim10-1 yeast inhibitor project, luminescence, uHTS | AID 463195, 2010 | inhibition, % at 10 µM | S. cerevisiae TIM10 strain growth, BacTiter-Glo luminescence, 24 h | actives 1.4% (n = 330,000);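 active = inhibition of 40% or more at the single tested concentration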;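 also: wild-type TIM10 isogenic control strain grown at permissive 25 °C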
tim10-1 inh: growth inhibitors of tim10-1 mutant yeast, primary screen, luminescence, uHTS | S. cerevisiae tim10-1 ts strain growth, BacTiter-Glo, 24 h | inhibition, % at 20 µM | actives 2.2% (n = 330,000);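 active = inhibition of at least 40%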;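 also: mutant grown at 25 °C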
tim23-1 inh: growth inhibitors of tim23-1 mutant yeast, primary screen, luminescence, uHTS; inhibition, % at 20 µM; actives 1.3% (n = 330,000); S. cerevisiae tim23-1 growth, BacTiter-Glo luminescence, 24 h; AID 463212, 2010;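 active = growth inhibition of the mutant yeast at or above 50%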;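 also: temperature-sensitive mutant grown at 25 °C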
tim10-1 confirm: growth inhibitors of tim10-1 mutant yeast, confirmation, single concentration, luminescence, S. cerevisiae. shares compounds with tim10-1 inh. S. cerevisiae tim10-1 ts strain growth, BacTiter-Glo, 24 h. inhibition, % at 20 µM. actives 56% (n = 7,400). AID 463213, 2010;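 active = inhibition of yeast growth at or above a set limit in either of two repeat tests at 20 µM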;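 also: tim10-1 mutant grown at permissive 25 °C to find synthetic lethal compounds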
A number is an active result.

What do the screens show for `CC(C)(C)Cc1nc2ccccc2n1CCc1ccccc1`?
PfHsp90 yeast 2: inactive; Beta2AR agonist: inactive; TIM10 inh: inactive; tim10-1 inh: 41.2; tim23-1 inh: inactive; tim10-1 confirm: inactive

What do the screens show for `CCN(C(=O)Cn1nc(C)c([N+](=O)[O-])c1C)C1CCS(=O)(=O)C1` (stereo unspecified)?
PfHsp90 yeast 2: inactive; Beta2AR agonist: inactive; TIM10 inh: inactive; tim10-1 inh: inactive; tim23-1 inh: inactive

What do the screens show for `COc1ccc(Nc2nnc(SCC3CCCO3)s2)cc1` (stereo unspecified)?
PfHsp90 yeast 2: inactive; Beta2AR agonist: inactive; TIM10 inh: inactive; tim10-1 inh: 45.8; tim23-1 inh: inactive; tim10-1 confirm: inactive

Results for CCOc1ccc(OCCCC(=O)ON=C(N)c2ccccc2Cl)cc1 ?
PfHsp90 yeast 2: inactive; Beta2AR agonist: inactive; TIM10 inh: inactive; tim10-1 inh: inactive; tim23-1 inh: inactive

Results for CC(C)COc1ccc(C(=O)CCN2CCCCC2)cc1 ?
PfHsp90 yeast 2: inactive; Beta2AR agonist: inactive; TIM10 inh: inactive; tim10-1 inh: 54; tim23-1 inh: inactive; tim10-1 confirm: inactive

What do the screens show for `COc1cc(C2=NOC(C(=O)N3CCCc4ccccc43)C2)cc(OC)c1OC` (stereo unspecified)?
PfHsp90 yeast 2: inactive; Beta2AR agonist: inactive; TIM10 inh: inactive; tim10-1 inh: 40.1; tim23-1 inh: inactive; tim10-1 confirm: inactive

Results for Cc1cccc(C)c1OCc1cc(C(=O)NCC2CC2)no1 ?
PfHsp90 yeast 2: inactive; Beta2AR agonist: inactive; TIM10 inh: inactive; tim10-1 inh: inactive; tim23-1 inh: inactive

What do the screens show for `COC(=O)[C@]1(Cc2ccccc2)N[C@H](c2ccc(-c3ccccc3)cc2)[C@@H]2C(=O)N(C)C(=O)[C@@H]21`?
PfHsp90 yeast 2: inactive; Beta2AR agonist: inactive; TIM10 inh: inactive; tim10-1 inh: 44.6; tim23-1 inh: inactive; tim10-1 confirm: inactive

How did CC1=NN(c2ccc(Cl)c(C(=O)O)c2)C(=O)/C1=C\c1ccc(-c2ccc(C(=O)O)cc2)o1 do in these assays?
PfHsp90 yeast 2: inactive; Beta2AR agonist: inactive

How did COc1ccc(CCNC(=O)c2cc(-c3ccc(Cl)c(Cl)c3)oc2C)cc1 do in these assays?
PfHsp90 yeast 2: inactive; Beta2AR agonist: inactive; TIM10 inh: inactive; tim10-1 inh: 40; tim23-1 inh: inactive; tim10-1 confirm: 36

What do the screens show for `COC(=O)c1cc(C)ccc1/C=C1/Cc2c(C)cc(C)cc2C1=O`?
PfHsp90 yeast 2: inactive; Beta2AR agonist: inactive

Results for Cc1sc(NC(=O)c2ccco2)c(C(c2cccnc2)N2CCCC2)c1C (stereo unspecified) ?
Beta2AR agonist: inactive; TIM10 inh: inactive; tim10-1 inh: 52.2; tim23-1 inh: inactive; tim10-1 confirm: 45.0

Results for O=C(O)c1ccc(COc2ccccc2C=C2C(=O)c3ccccc3C2=O)cc1 ?
PfHsp90 yeast 2: inactive; Beta2AR agonist: inactive; TIM10 inh: inactive; tim10-1 inh: inactive; tim23-1 inh: inactive; tim10-1 confirm: inactive

Results for CCOC(=O)C1CCCN(CCC(=O)Nc2ccc(Br)c(C)c2)C1 (stereo unspecified) ?
PfHsp90 yeast 2: inactive; Beta2AR agonist: inactive; TIM10 inh: inactive; tim10-1 inh: inactive; tim23-1 inh: inactive

How did Cc1ccc(NC(=O)CN2C(=O)C(=O)N(C3CCCC3)C2=O)c(Cl)c1 do in these assays?
PfHsp90 yeast 2: inactive; Beta2AR agonist: inactive; TIM10 inh: inactive; tim10-1 inh: inactive; tim23-1 inh: inactive

How did COc1ccc(/C=C/C(=O)N(C)c2ccccc2C(=O)O)cc1 do in these assays?
PfHsp90 yeast 2: inactive; Beta2AR agonist: inactive; TIM10 inh: inactive; tim10-1 inh: inactive; tim23-1 inh: inactive

Results for N#C/C(=C\c1ccc(-c2ccc(Br)cc2)o1)C(=O)NCCc1c[nH]c2ccccc12 ?
PfHsp90 yeast 2: inactive; Beta2AR agonist: inactive; TIM10 inh: inactive; tim10-1 inh: 41; tim23-1 inh: inactive; tim10-1 confirm: inactive

What do the screens show for `COC(=O)C1C2CC(C(Br)C2Br)C1C(=O)O` (stereo unspecified)?
PfHsp90 yeast 2: inactive; Beta2AR agonist: inactive

How did Cc1ccccc1CN1[C@@H]2c3ccccc3C[C@@H]2OCCS1(=O)=O do in these assays?
PfHsp90 yeast 2: inactive; Beta2AR agonist: inactive; TIM10 inh: inactive; tim10-1 inh: inactive; tim23-1 inh: inactive

How did O=C(COC(=O)Cn1cc(C(F)(F)F)ccc1=O)Nc1ccc(Br)cc1F do in these assays?
PfHsp90 yeast 2: inactive; Beta2AR agonist: inactive; TIM10 inh: inactive; tim10-1 inh: inactive; tim23-1 inh: inactive

How did CN(NS(=O)(=O)c1ccccc1)C(=O)c1ccccc1 do in these assays?
PfHsp90 yeast 2: inactive; Beta2AR agonist: inactive

What do the screens show for `CCc1nc(C)cn1S(=O)(=O)c1cc(C)c(OC)cc1C`?
PfHsp90 yeast 2: inactive; Beta2AR agonist: inactive; TIM10 inh: inactive; tim10-1 inh: inactive; tim23-1 inh: inactive

How did COc1ccc(S(=O)(=O)Nc2ccc3c(c2)CC(=O)N([C@@H](C)CO)C[C@H](C)[C@@H](CN(C)S(=O)(=O)c2ccc(F)cc2)O3)cc1 do in these assays?
PfHsp90 yeast 2: inactive; Beta2AR agonist: inactive; TIM10 inh: inactive; tim10-1 inh: inactive; tim23-1 inh: inactive

Results for CCC(C)OC(=O)C[N+](C)(C)CCOC1CC2CCC1(C)C2(C)C (stereo unspecified) ?
PfHsp90 yeast 2: inactive; Beta2AR agonist: inactive; TIM10 inh: inactive; tim10-1 inh: 41; tim23-1 inh: inactive; tim10-1 confirm: inactive

How did O=C(O)c1ccc(Cl)c2c1C1C=CCC1C(c1ccccn1)N2 (stereo unspecified) do in these assays?
TIM10 inh: inactive; tim10-1 inh: 42.7; tim23-1 inh: inactive; tim10-1 confirm: inactive

What do the screens show for `O=C(Nc1cc(Sc2ccccn2)cc([N+](=O)[O-])c1)c1ccc(Cl)cc1`?
PfHsp90 yeast 2: inactive; Beta2AR agonist: inactive; TIM10 inh: inactive; tim10-1 inh: inactive; tim23-1 inh: inactive

Results for Cc1cccn2c(=O)c3cc(S(=O)(=O)c4ccc(Br)cc4)c(=N)n(C4CCCC4)c3nc12 ?
PfHsp90 yeast 2: inactive; Beta2AR agonist: inactive; TIM10 inh: inactive; tim10-1 inh: 40.6; tim23-1 inh: inactive; tim10-1 confirm: inactive

How did COc1cc(C(=O)Nc2ccc(S(=O)(=O)N3CCCCC3C)cc2)cc(OC)c1OC (stereo unspecified) do in these assays?
PfHsp90 yeast 2: inactive; Beta2AR agonist: inactive; TIM10 inh: inactive; tim10-1 inh: 46.2; tim23-1 inh: inactive; tim10-1 confirm: 37.6

How did Cc1ccc(NC(=S)NNC(=O)c2ccccc2OC(F)F)cc1 do in these assays?
PfHsp90 yeast 2: inactive; Beta2AR agonist: inactive; TIM10 inh: inactive; tim10-1 inh: 40; tim23-1 inh: inactive; tim10-1 confirm: 39

What do the screens show for `Cc1ccccc1OCC(=O)Nn1c(COc2ccccc2)nc2ccccc2c1=O`?
PfHsp90 yeast 2: inactive; Beta2AR agonist: inactive; TIM10 inh: inactive; tim10-1 inh: 45.5; tim23-1 inh: inactive; tim10-1 confirm: inactive

How did CCC(C)c1ccc(S(=O)(=O)N2CCN(CC(O)COCC3CCCO3)CC2)cc1 (stereo unspecified) do in these assays?
PfHsp90 yeast 2: inactive; Beta2AR agonist: inactive; TIM10 inh: inactive; tim10-1 inh: inactive; tim23-1 inh: inactive
